The source made the active and inactive calls. How the source made its calls: active means hit-call score of the fitted dose curve at least 0.9, where 1 is the maximum; inactive means score below 0.9.
How the values were obtained:
[1] = read-out: Macrophage colony-stimulating factor (MCSF), CSF1 (gene 1435); test: BSK_hDFCGF_MCSF: BioMAP Diversity Plus: hDFCGF Assay for Macrophage colony-stimulating factor (MCSF) Biomarker Activity (AID 2283060); conditions: primary human foreskin fibroblasts; actives raise or lower the signal
Summary of the method: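 fibroblasts (human foreskin, primary), 24 h post-dose; M-CSF by ELISA; bidirectional fit, DMSO = baseline.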

[2] = BSK_hDFCGF_SRB: Viability Assessment in the BioMAP Diversity Plus: hDFCGF Assay (AID 2283061); conditions: primary human foreskin fibroblasts;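 further: cells exposed to compound for 24 h before the read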
Summary of the method: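 SRB-based viability read on primary human skin fibroblasts at 24 h: TCA fixation, 0.1% dye, 560 nm. Gain or loss of signal is fitted against the DMSO negative control.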

[3] = read-out: TIMP metallopeptidase inhibitor 1 (TIMP1), TIMP1 (gene 7076); test: BSK_hDFCGF_TIMP1: BioMAP Diversity Plus: hDFCGF Assay for TIMP metallopeptidase inhibitor 1 (TIMP1) Biomarker Activity (AID 2283062); conditions: primary human foreskin fibroblasts; actives raise or lower the signal
Summary of the method: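 Bidirectional curve fitting against DMSO baseline yielded this endpoint, based on ELISA detection of TIMP-1 in primary human foreskin fibroblasts exposed to compound for 24 h.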

[4] = read-out: Monokine induced gamma interferon (MIG), CXCL9 (gene 4283); test: BSK_hDFCGF_MIG: BioMAP Diversity Plus: hDFCGF Assay for Monokine induced gamma interferon (MIG) Biomarker Activity (AID 2283063); conditions: primary human foreskin fibroblasts; actives raise or lower the signal
Summary of the method: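 Endpoint derived by bidirectional fitting relative to DMSO; MIG quantified via ELISA in primary human foreskin fibroblasts harvested 24 h after dosing.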

[5] = read-out: Matrix Metallopeptidase 1 (MMP1), MMP1 (gene 4312); test: BSK_hDFCGF_MMP1: BioMAP Diversity Plus: hDFCGF Assay for Matrix Metallopeptidase 1 (MMP1) Biomarker Activity (AID 2283064); conditions: primary human foreskin fibroblasts; actives raise or lower the signal
Summary of the method: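 Primary human foreskin fibroblasts exposed to chemicals for 24 h; MMP1 measured by ELISA. Cytotoxicity tracked by SRB staining in parallel cultures; bidirectional fit relative to DMSO.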

[6] = read-out: Vascular cell adhesion molecule 1 (VCAM1), VCAM1 (gene 7412); test: BSK_hDFCGF_VCAM1: BioMAP Diversity Plus: hDFCGF Assay for Vascular cell adhesion molecule 1 (VCAM1) Biomarker Activity (AID 2283065); conditions: primary human foreskin fibroblasts; actives raise or lower the signal;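 on AC50: VCAM-1 protein level quantified by ELISA after 24 h chemical exposure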
Summary of the method: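 Measured after 24 h chemical treatment of primary human skin fibroblasts, VCAM-1 was detected by ELISA and concentration-response analysed in both directions versus DMSO vehicle.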

[7] = read-out: Plasminogen activator inhibitor-1 (PAI1), SERPINE1 (gene 5054); test: BSK_hDFCGF_PAI1: BioMAP Diversity Plus: hDFCGF Assay for Plasminogen activator inhibitor-1 (PAI1) Biomarker Activity (AID 2283066); conditions: primary human foreskin fibroblasts; actives raise or lower the signal
Summary of the method: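 PAI-1 levels, determined by ELISA, served as the endpoint in human foreskin fibroblast cultures exposed to compound for 24 h, with DMSO as baseline.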

[8] = read-out: Intercellular Adhesion Molecule 1 (ICAM1), ICAM1 (gene 3383); test: BSK_KF3CT_ICAM1: BioMAP Diversity Plus: KF3CT Assay for Intercellular Adhesion Molecule 1 (ICAM1) Biomarker Activity (AID 2283067); conditions: primary human keratinocytes with fibroblasts; actives raise or lower the signal
Summary of the method: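 Bidirectional curve fitting against a DMSO baseline was applied to ICAM-1 ELISA signal from primary human skin co-cultures harvested 24 h after treatment, with SRB staining of parallel wells for overt cytotoxicity.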

[9] = read-out: Interferon-gamma inducible Protein 10 (IP10), CXCL10 (gene 3627); test: BSK_KF3CT_IP10: BioMAP Diversity Plus: KF3CT Assay for Interferon-gamma inducible Protein 10 (IP10) Biomarker Activity (AID 2283068); conditions: primary human keratinocytes with fibroblasts; actives raise or lower the signal
Summary of the method: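 Human keratinocyte plus foreskin fibroblast primary co-culture exposed to test chemical for 24 h; IP-10 measured by ELISA. Concentration-response fitted bidirectionally against DMSO control as baseline.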

[10] = BSK_KF3CT_SRB: Viability Assessment in the BioMAP Diversity Plus: KF3CT Assay (AID 2283069); conditions: primary human keratinocytes with fibroblasts;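 further: total protein by sulforhodamine B staining as a cytotoxicity measure; read 24 h after compound addition; fitted for both signal gain and loss against DMSO baseline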
Summary of the method: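 Human keratinocyte and foreskin fibroblast co-culture exposed to chemical for 24 h. Total protein measured in parallel cultures by 0.1% sulforhodamine B staining after 10% TCA fixation, read at 560 nm; bidirectional fit relative to DMSO.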

[11] = read-out: Interleukin-1 alpha (IL1a), IL1A (gene 3552); test: BSK_KF3CT_IL1a: BioMAP Diversity Plus: KF3CT Assay for Interleukin-1 alpha (IL1a) Biomarker Activity (AID 2283070); conditions: primary human keratinocytes with fibroblasts; actives raise or lower the signal
Summary of the method: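 Primary human keratinocyte plus foreskin fibroblast co-culture, dosed and measured at 24 h in 96-well plates. IL-1a level quantified by ELISA; bidirectional fit relative to DMSO.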

[12] = read-out: TIMP metallopeptidase inhibitor 2 (TIMP2), TIMP2 (gene 7077); test: BSK_KF3CT_TIMP2: BioMAP Diversity Plus: KF3CT Assay for TIMP metallopeptidase inhibitor 2 (TIMP2) Biomarker Activity (AID 2283071); conditions: primary human keratinocytes with fibroblasts; actives raise or lower the signal
Summary of the method: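 Keratinocyte–fibroblast co-culture, 24 h exposure; TIMP-2 ELISA, DMSO-normalised bidirectional fit. Parallel SRB (0.1%, TCA-fixed, 560 nm) total-protein staining gauges cytotoxicity.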

[13] = read-out: Transforming growth factor beta 1 (TGFb1), TGFB1 (gene 7040); test: BSK_KF3CT_TGFb1: BioMAP Diversity Plus: KF3CT Assay for Transforming growth factor beta 1 (TGFb1) Biomarker Activity (AID 2283072); conditions: primary human keratinocytes with fibroblasts; actives raise or lower the signal
Summary of the method: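 Signal changes in either direction, relative to DMSO, define activity here. TGF-b1 is read by ELISA from a human keratinocyte-fibroblast co-culture 24 h post-dose.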

[14] = read-out: C-C motif chemokine 2 (Homo sapiens) (UniProt P13500); test: BSK_KF3CT_MCP1: BioMAP Diversity Plus: KF3CT Assay for Monocyte Chemoattractant Protein 1 (MCP1/CCL2) Biomarker Activity (AID 2283073); conditions: primary human keratinocytes with fibroblasts; actives raise or lower the signal
Summary of the method: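 Biomarker MCP-1 is measured by ELISA in primary human keratinocytes co-cultured with foreskin fibroblasts, 24 h after chemical treatment; DMSO serves as the negative control and activity baseline.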

[15] = read-out: Matrix Metallopeptidase 9 (MMP9), MMP9 (gene 4318); test: BSK_KF3CT_MMP9: BioMAP Diversity Plus: KF3CT Assay for Matrix Metallopeptidase 9 (MMP9) Biomarker Activity (AID 2283074); conditions: primary human keratinocytes with fibroblasts; actives raise or lower the signal;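 on AC50: MMP9 protein level quantified by ELISA in the co-culture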
Summary of the method: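 Human keratinocyte and foreskin fibroblast co-culture exposed to chemicals for 24 h; MMP9 biomarker measured by ELISA, bidirectional fitting relative to DMSO; cytotoxicity tracked by SRB total protein staining in parallel cultures.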

[16] = read-out: urokinase plasminogen activator (uPA), PLAU (gene 5328); test: BSK_KF3CT_uPA: BioMAP Diversity Plus: KF3CT Assay for urokinase plasminogen activator (uPA) Biomarker Activity (AID 2283075); conditions: primary human keratinocytes with fibroblasts; actives raise or lower the signal
Summary of the method: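 Primary human keratinocyte/foreskin fibroblast co-culture exposed to chemical; uPA measured by ELISA at 24 h. Bidirectional fit versus DMSO, with parallel SRB total-protein staining for cytotoxicity.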

[17] = read-out: E-selectin (Homo sapiens) (UniProt P16581); test: BSK_LPS_Eselectin: BioMAP Diversity Plus: LPS Assay for Eselectin Biomarker Activity (AID 2283077); conditions: primary human HUVEC with PBMC; actives raise or lower the signal
Summary of the method: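 Dose chemical onto LPS-driven HUVEC/PBMC co-culture; after 24 h, run ELISA for E-selectin; fit up- and down-going responses relative to DMSO control.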

[18] = read-out: Interleukin-8 (IL8), CXCL8 (gene 3576); test: BSK_LPS_IL8: BioMAP Diversity Plus: LPS Assay for Interleukin-8 (IL8) Biomarker Activity (AID 2283078); conditions: primary human HUVEC with PBMC; actives raise or lower the signal
Summary of the method: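 In this LPS system, chemical-treated human umbilical vein endothelium/PBMC co-cultures were harvested at 24 h for IL-8 ELISA.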

[19] = BSK_LPS_SRB: Viability Assessment in the BioMAP Diversity Plus: LPS Assay (AID 2283079); conditions: primary human HUVEC with PBMC;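 further: total protein by sulforhodamine B absorbance as a cytotoxicity measure; measured one day after compound addition; fitted in both directions against DMSO so loss or gain of signal counts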
Summary of the method: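 Cytotoxicity endpoint in human endothelial–PBMC co-culture: 24 h exposure, then SRB (0.1%) staining, 560 nm read.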

[20] = read-out: CD40, CD40 (gene 958); test: BSK_LPS_CD40: BioMAP Diversity Plus: LPS Assay for CD40 Biomarker Activity (AID 2283076); conditions: primary human HUVEC with PBMC; actives raise or lower the signal
Summary of the method: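 Using a multiplexed primary human co-culture (umbilical vein endothelium plus PBMC), CD40 was read by ELISA 24 h after dosing, with cytotoxicity tracked by sulforhodamine B staining of parallel cultures and activity fitted bidirectionally versus DMSO.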

Measured: AC50

Chain of E-selectin (Homo sapiens) (P16581 whole entry, looked up): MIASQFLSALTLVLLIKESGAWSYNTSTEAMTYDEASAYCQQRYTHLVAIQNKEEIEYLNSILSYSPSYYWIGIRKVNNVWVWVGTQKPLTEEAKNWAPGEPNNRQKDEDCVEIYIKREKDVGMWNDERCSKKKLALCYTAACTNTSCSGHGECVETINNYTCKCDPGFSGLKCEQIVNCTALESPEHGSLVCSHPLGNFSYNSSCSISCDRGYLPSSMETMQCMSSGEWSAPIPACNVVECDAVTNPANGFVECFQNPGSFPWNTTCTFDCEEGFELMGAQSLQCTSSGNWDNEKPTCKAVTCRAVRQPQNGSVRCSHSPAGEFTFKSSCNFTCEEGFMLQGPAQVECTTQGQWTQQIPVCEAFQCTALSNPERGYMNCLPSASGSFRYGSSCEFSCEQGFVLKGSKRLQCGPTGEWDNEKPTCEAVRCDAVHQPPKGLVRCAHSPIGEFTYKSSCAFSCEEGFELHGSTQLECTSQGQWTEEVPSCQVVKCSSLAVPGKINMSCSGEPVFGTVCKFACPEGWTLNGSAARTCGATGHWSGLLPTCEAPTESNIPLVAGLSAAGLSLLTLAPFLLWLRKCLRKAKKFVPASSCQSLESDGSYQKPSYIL

Clc1cc(Cl)c(Cl)c(Cl)c1Cl
active: [12] 20 µM
not listed: [20]
inactive: all other assays above

Cc1c(O)cccc1O
inactive: all assays above

CCCCCC1=CCCC1=O
active: [5] 0.016 µM
inactive: all other assays above

Cc1ccc([N+](=O)[O-])cc1N
inactive: all assays above

CCC1(C)C(=O)N(Cl)C(=O)N1Cl (stereo not given)
inactive: all assays above

C=CC(=O)NCOCCCC
not listed: [20]
inactive: all other assays above

CCNc1nc(NC(C)(C)C)nc(OC)n1
inactive: all assays above

c1ccc2sc(SSN3CCOCC3)nc2c1
active: [1] 9.39 µM | [2] 7.52 µM | [3] 10.7 µM | [7] 4.82 µM | [8] 10.7 µM | [9] 23.8 µM | [10] 10.3 µM | [11] 12.2 µM | [14] 12.2 µM | [15] 12.6 µM | [16] 12.9 µM
inactive: [4] | [5] | [6] | [12] | [13] | [17] | [18] | [19]

CCCCCCC=O
not listed: [20]
inactive: all other assays above

CC(C)c1cccc(C(C)C)c1N
inactive: all assays above

O=C(Oc1ccccc1)c1ccccc1C(=O)Oc1ccccc1
active: [7] 20 µM
inactive: all other assays above

Nc1cccc(N)n1
inactive: all assays above

CC=C(C)C=CC=C(C)C
active: [1] 3.97 µM | [6] 6.06 µM | [7] 0.016 µM | [11] 0.016 µM | [15] 20 µM | [16] 3.13 µM
not listed: [20]
inactive: all other assays above

Source: PubChem BioAssay (EPA / NIEHS)
